Screens: PubChem BioAssay, National Center for Advancing Translational Sciences (NCATS)
TSHR agonist: qHTS Assay for Agonists of the Thyroid Stimulating Hormone Receptor; HEK293-CNG-TSHR cells (CNG channel as cAMP sensor), membrane potential dye, cAMP; actives 0.48% (n = 73,000); Thyrotropin receptor (Homo sapiens), P16473; Potency, µM (doses to about 57.1 µM), for inactives: top-dose activation, usual class: activators; active = well fitted activation curve with a large enough effect in the main read-out, with a control signal flat, not every such curve was filed as active; inconclusive = small, poorly fitted or top-dose-only effect, or a change in a side signal; inactive = no such curve, though single readings can be large or run the other way; % of control where 0% means no effect;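 also: the control signal comes from parental cells without the receptor; potency is read from the fitted curve at half-maximal effect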
Target sequence (P16473 whole entry, looked up): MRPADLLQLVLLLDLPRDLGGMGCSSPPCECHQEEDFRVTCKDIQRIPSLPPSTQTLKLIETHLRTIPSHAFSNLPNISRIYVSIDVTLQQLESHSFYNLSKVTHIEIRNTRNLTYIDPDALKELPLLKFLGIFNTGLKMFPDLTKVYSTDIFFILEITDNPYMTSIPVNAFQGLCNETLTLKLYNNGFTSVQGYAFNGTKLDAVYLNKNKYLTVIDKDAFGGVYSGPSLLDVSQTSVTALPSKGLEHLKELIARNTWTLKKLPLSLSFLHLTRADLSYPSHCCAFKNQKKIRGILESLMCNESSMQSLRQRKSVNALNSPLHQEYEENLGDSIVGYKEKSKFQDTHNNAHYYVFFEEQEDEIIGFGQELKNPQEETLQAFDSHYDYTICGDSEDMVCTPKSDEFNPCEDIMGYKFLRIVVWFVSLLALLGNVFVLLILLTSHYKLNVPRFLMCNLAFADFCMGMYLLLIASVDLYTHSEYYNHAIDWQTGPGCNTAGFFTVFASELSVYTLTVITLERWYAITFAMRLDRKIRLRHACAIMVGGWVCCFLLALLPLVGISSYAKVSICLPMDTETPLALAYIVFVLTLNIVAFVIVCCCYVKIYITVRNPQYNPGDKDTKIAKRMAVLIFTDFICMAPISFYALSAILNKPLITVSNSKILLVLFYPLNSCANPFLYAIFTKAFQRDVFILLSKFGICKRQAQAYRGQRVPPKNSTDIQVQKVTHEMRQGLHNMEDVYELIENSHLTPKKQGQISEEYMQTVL
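cAMP rise detected as CNG-channel membrane depolarization by fluorescent dye (emission 590 nm), 30 min after compound, following 60 min dye loading containing 100 uM RO 20-1724 at room temperature. Cells: TSHR/CNG HEK 293, with parental CNG HEK 293 as control.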
HBB splice mod: qHTS Assay for Modulators of Hemoglobin Beta Chain Splicing | HBB splicing reporter cell assay, activation; EGFP reporter with mutant IVS2-654 intron; response scale: normalised to 500 nM splice-correcting PNA | Potency, µM (doses to about 46.1 µM), inactives show at the top dose activation, actives largely listed as activators | actives 0.06% (n = 65,000) | AID 925, 2007; also: potency is read from the fitted curve at half-maximal effect; 0% is about no effect
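Compounds were applied for 2 days to HeLa EGFP-654 cells, 500/well in Optimem with 2% FCS. The reporter's EGFP is disrupted by mis-splicing of beta-globin intron IVS2-654. Readout: summed well GFP fluorescence from 488 nm laser scanning; reference was 500 nM antisense […] 654 PNA.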
Epigenetic mod: qHTS Assay for Epigenetic Modulators; mouse C127i GFP locus derepression, cytometry, 30 h; Potency, µM (highest dose often 46.1 µM), for the others: at the highest dose GFP derepression (activation); actives 0.09% (n = 68,000); AID 597, 2007; also: % of control where 0% means no effect
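Locus derepression in mouse mammary C127i cells whose integrated CMV-GFP reporter is normally silent; GFP expression after 30 h compound treatment was quantified by counting fluorescent cells.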
ERK AVP block: qHTS Assay for Inhibitors of the ERK Signaling Pathway using a Homogeneous Screening Assay. HEK293-V1b, vasopressin-stimulated pERK AlphaScreen. Potency, µM (doses to about 57.5 µM), inactives show at the highest dose activity, negative = inhibition, hits mostly inhibitors. AID 995, 2007. actives 0.99% (n = 72,000); also: potency is read from the fitted curve at half-maximal effect; % is scaled to controls: 0 for no effect and ±100 for the full control effect; nearly all actives have a fitted effect of over 55% in size
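HEK293 cells stably expressing V1b receptor, preincubated 30 min at 37 °C with compound, then stimulated 5 min with 25 nM vasopressin. Phospho-ERK by AlphaScreen SureFire after 5 h RT; normalized to DMSO and vasopressin; AC50 by Hill fit.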
Ub-GFP proteasome: Ubiquitin-GFP Assay; Ubiquitin-GFP reporter cells, proteasome inhibition, GFP fluorescence; response scale: untreated = 0%, 10 µM MG-132 = 100%; Potency, µM (highest dose often 45.9 µM), inactives show at the highest dose activation (GFP accumulation), usual class: activators; 67,000 tested, under 10 active; AID 526, 2006; active = well fitted activation curve with a large enough effect, not every such curve was filed as active; inconclusive = small, poorly fitted or top-dose-only effect, or another doubt; inactive = no such curve, though single readings can be large or run the other way; also: potency is read from the fitted curve at half-maximal effect
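U2OS Ub(G76V)-GFP reporter; O/N plating, 0.5% FBS; cpd 46 uM–2.9 nM, 4 h, 37 °C; GFP+ cell count, 488/515 nm; norm. to basal vs 10 uM MG-132; CRC fit.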
HEK293 cAMP ctrl: qHTS Assay for Agonists of the Thyroid Stimulating Hormone Receptor: Activators of Intracellular cAMP Concentrations in Parental HEK 293 | parental HEK293 CNG cAMP sensor, membrane potential fluorescence | Potency, µM (highest dose often 57.1 µM), without a hit: at the top dose activation, actives largely listed as activators | actives 2.5% (n = 73,000) | AID 938, 2007; also: potency is read from the fitted curve at half-maximal effect; % of control where 0% means no effect; nearly all actives have a fitted effect of over 55% in size
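Parental HEK 293 cells stably expressing a modified CNG channel (no TSHR) report cAMP rise as membrane depolarization. Membrane potential dye with 100 uM RO 20-1724 was loaded for 60 min at room temperature, then compound added for 30 min; fluorescence read at 590 nm.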
* = called active by the depositor; ? = inconclusive; . = no result shown; [ ] = remark or other dose. The list is not random: actives were taken first. Their share in the collection is about 3.8%. Unless noted, calls follow the shape of the dose curve; as a rule, active = well fitted curve in the direction sought with a large enough effect; inconclusive = small, poorly fitted or top-dose-only effect, or another doubt; inactive = no such curve, though single readings can be large; an effect the other way counts as inactive or inconclusive.

SMILES	TSHR agonist	HBB splice mod	Epigenetic mod	ERK AVP block	Ub-GFP proteasome	HEK293 cAMP ctrl
COC(=O)c1c(NC(=O)Cc2cccs2)sc(C(=O)N2CCCCC2)c1C	?	.	0%	?	-4%	?
O=C(COc1ccc(Br)cc1CO)Nc1ccc(F)cc1	-6%	-1%	2%	40µM*	13%	-1%
CN(Cc1ccccc1)c1nc2c(c(=O)[nH]c(=O)n2C)n1CCCc1ccccc1	10%	.	0%	35%	3%	23%
Cc1ccccc1-c1nc(CS(=O)(=O)CC(=O)NCc2ccccc2)c(C)o1	16µM*	-1%	-2%	0%	0%	27%
CC(=O)N(C(C)=O)c1ncc2c([nH]c3ccccc32)c1C#N	?	4%	0%	-3%	3%	25µM*
CCCCn1c(NC(=O)c2ccccc2Cl)c(C#N)c2nc3ccccc3nc21	-4%	25%[57.5 µM]	-4%	15%	-6%	4%
O=C(NC1CCCCCC1)c1cc(S(=O)(=O)N2CCOCC2)ccc1N1CCCCC1	?	0%[57.5 µM]	-1%	8%	-4%	25µM*
COc1cc(-n2nc(C)c3c2OC(N)=C(C#N)C3c2ccccc2)c(Cl)c(Br)c1O (stereo not given)	-48%	-1%	2%	32µM*	8%	-28%
COc1ccc(C2=Nn3c(nnc3-c3ccc(OC)cc3)SC2)cc1	?	5%[1.84 µM]	0%	10µM*	-6%	?
COc1cc(OC)c2c(=O)c(-c3ccccc3)coc2c1	.	.	.	6%	.	.
Cn1c(C(=O)OC(C(=O)NC2CCCCC2)c2ccncc2)cc2sccc21 (stereo not given)	?	.	2%	-2%	0%	16µM*
CC(C)(C)NC(=O)C(c1ccncc1)N(Cc1cccs1)C(=O)Cn1nnc(-c2cccs2)n1 (stereo not given)	?	.	2%	-4%	-3%	20µM*
Cn1cccc1Cc1nnc(SCC(=O)Nc2nccs2)n1CCc1ccccc1	21%	0%	0%	16µM*	0%	14%
Cc1c(C(=O)OCCN2CCCCC2)oc2ccccc12	.	3%	-2%	-1%	-7%	27%
COc1ccc(OC)c(C(c2nnnn2C2CCCC2)N2CCc3ccccc3C2)c1 (stereo not given)	?	-1%	-2%	-4%	-2%	?
COc1ccc(NC(=O)c2cc(Cl)ccc2NC(=O)c2ccco2)c(OC)c1	?	.	1%	-4%	1%	25µM*
CCCn1c(NCc2cc(C)ccc2O)nc2ccccc21	7%	0%	0%	-22%	0%	0%
Clc1ccc(CSc2nnc(-c3ccncc3)o2)c(Cl)c1	?	0%[1.84 µM]	-4%	31%	20%	20µM*
O=C(OCc1nnc(-c2ccccc2)o1)c1ccc2c(c1)OCCO2	?	1%	4%	-8%	3%	13µM*
CCCCOc1ccccc1Cn1c(=O)oc2ccc(C)cc21	?	-2%	-3%	50%	-12%	16µM*
CC(C)CNC(=O)COC(=O)c1cc(S(=O)(=O)N2CCCCC2)ccc1N1CCOCC1	-2%[11.4 µM]	2%	1%	28%	3%	3%
[C-]#[N+]/C(C#N)=C\c1cc(C(C)(C)C)c(O)c(C(C)(C)C)c1	?	-1%	.	?	.	2.5µM*
COc1ccc(-c2cn3c(C)c(C(=O)NCCN4CCOCC4)sc3n2)cc1	5%	-1%	0%	19%	-4%	0%
O=C(O)COc1ccc(Br)cc1/C=N/O	?	-3%[0.0738 µM]	2%	-4%	13%[9.17 µM]	?
N#CCCn1c(=O)c(-c2cc(F)cc(F)c2)nc2cnc(Oc3cccc(Cl)c3)nc21	-27%	-2%	-3%[9.22 µM]	?	-7%	-9%
SMILES	TSHR agonist	HBB splice mod	Epigenetic mod	ERK AVP block	Ub-GFP proteasome	HEK293 cAMP ctrl
O=c1c(-c2cc(F)cc(F)c2)nc2cnc(N3CCOCC3)nc2n1Cc1ccc(F)cc1	?	0%	0%[9.22 µM]	1%	0%	?
CN1CCN(c2ncc3nc(-c4ccccc4)c(=O)n(C)c3n2)CC1	-2%	0%	14%[9.22 µM]	0%	-3%	22%
COc1ccc(-n2c(Cc3cccn3C)nnc2SCC(=O)Nc2ccccc2C)cc1	11%	-1%	.	?	-6%	5%
CS(=O)(=O)N1CCN(c2ccccc2NC(=O)c2cccs2)CC1	?	1%	6%	-13%	9%	?
C[C@H](C(=O)c1ccccc1)[C@@H](c1ccccc1)N1CCOCC1	?	1%[9.22 µM]	3%[9.22 µM]	-7%[11.5 µM]	-1%[9.17 µM]	?
Cc1ccc(Nc2nc(N3CCOCC3)c3ccccc3n2)cc1	16%	-3%	-2%	?	-2%	15%
COc1cccc(Cn2c(Oc3cccc(C)c3)nc3c2c(=O)n(C)c(=O)n3C)c1	?	-3%[57.5 µM]	-2%	-16%	1%	25µM*
Cn1c(SCC(=O)NC2CCCC2)nnc1-c1ccc(S(=O)(=O)N2CCOCC2)cc1	?	0%[57.5 µM]	-3%	-6%	-6%	25µM*
COc1cccc2c(=O)n(CC(=O)NC3CCCC3)ccc12	1.3µM*	0%	.	.	-5%	1%
O=C(Nc1ccc2c(c1)OCO2)c1ccc(Br)c(S(=O)(=O)N2CCCC2)c1	?	5%	-3%	?	9%	?
CCOC(=O)C1CCCN(CC(=O)NC2=Nc3ccccc3N=C(C)C2c2ccccc2)C1 (stereo not given)	25µM*	0%	-2%	-10%	-12%	30%
Cc1cccc(CNc2ncnc3ccc(-c4c(C)noc4C)cc23)c1	?	0%	0%[9.22 µM]	?	-5%	?
CCCCn1c(SCC(=O)Nc2nnc(C(C)C)s2)nc2c1c(=O)n(C)c(=O)n2C	?	0%[57.5 µM]	-2%	?	-5%	1.6µM*
Cc1[nH]c2ccccc2c1-c1cc(-c2cc(-c3c(C)[nH]c4ccccc34)nc(N)n2)nc(N)n1	0%[11.4 µM]	3%[9.22 µM]	-1%[9.22 µM]	0%[11.5 µM]	9%[9.17 µM]	-4%[11.4 µM]
Cn1cc(-c2nc3cnc(Oc4cccc(Cl)c4)nc3n(C3CC3)c2=O)c2ccccc21	8%	-2%	0%[9.22 µM]	-43%	-4%	15%
COCCn1c(=O)c(-c2cccc(C#N)c2)nc2cnc(Nc3ccccc3)nc21	?	11%	0%[9.22 µM]	-8%	?	0.25µM*
COc1ccc(C2CC(=O)c3cnc(NC(=O)c4ccccc4OC)nc3C2)c(OC)c1 (stereo not given)	?	3%[0.369 µM]	0%	10µM*	.	?
COC(=O)c1[nH]c2ccc(Cl)cc2c1NC(=O)CN1CCC(C(N)=O)CC1	?	2%[1.84 µM]	0%	-1%	-6%	16µM*
COC(=O)[C@]1(C)CCC(c2ccc(C)cc2)=C(CC(=O)O)C1	0%[11.4 µM]	-1%[9.22 µM]	0%[9.22 µM]	-5%[11.5 µM]	2%[9.17 µM]	4%[11.4 µM]
